Compound activity: PubChem BioAssay, The Scripps Research Institute Molecular Screening Center
In the library only some 3.5% were active in any assay of this set; here they are far more common.
TEAD-YAP block – TEAD-YAP interaction inhibition | HEK-TIYL cells, TEAD-Gal4/YAP UAS-luciferase luminescence | inhibition, % at 9.12 µM | hit rate 1.4% among 640,000 | AID 1259422; in the data active = inhibition above about 32%;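 note: 0% = median of test compound wells and 100% = reference inhibitor wells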
FBW7 act – human FBW7 E3 ligase activation, primary screen; Q969H0; AlphaScreen FBW7–phospho-cyclin E peptide binding, activator screen; normalized activity (activation), % at 26.1 µM; hit rate 0.13% among 650,000; in the data active = normalized activity above about 1.9%;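 note: purified mutant Fbw7 with reduced substrate affinity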
GPR151 activ – activates the human receptor GPR151; Q8TDV0; activation, % at 11.2 µM; AID 1508602; PathHunter beta-arrestin GPR151 cells, luminescence; hit rate 1% among 650,000; in the data active = activation above about 4.9%;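 note: 0% = median of compound wells and 100% = cells with positive control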
MITF inh – human MITF inhibition, primary screen. inhibition, % at 2.6 µM. O75030. hit rate 0.91% among 650,000. AlphaScreen MITF homodimerization, bead proximity signal. AID 1259374; in the data active = inhibition above about 50%;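 note: 0% = vehicle wells with protein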
Target sequence (O75030 whole entry, looked up): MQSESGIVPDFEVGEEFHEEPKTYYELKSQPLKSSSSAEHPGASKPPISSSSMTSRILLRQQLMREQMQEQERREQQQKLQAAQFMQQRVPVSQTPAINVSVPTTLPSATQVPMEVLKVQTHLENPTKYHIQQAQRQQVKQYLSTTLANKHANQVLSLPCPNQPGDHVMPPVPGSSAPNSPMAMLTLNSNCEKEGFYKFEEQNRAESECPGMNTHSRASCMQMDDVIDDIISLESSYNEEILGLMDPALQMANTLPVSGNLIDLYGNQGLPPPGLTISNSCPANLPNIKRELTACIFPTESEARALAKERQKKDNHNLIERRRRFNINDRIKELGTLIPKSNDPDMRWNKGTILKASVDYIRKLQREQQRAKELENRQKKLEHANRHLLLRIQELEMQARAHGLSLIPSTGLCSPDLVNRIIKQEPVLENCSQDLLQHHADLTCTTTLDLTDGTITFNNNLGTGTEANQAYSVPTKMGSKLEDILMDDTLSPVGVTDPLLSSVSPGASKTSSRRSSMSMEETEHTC
GPR151 confirm – confirmation of human GPR151 activators. shares compounds with GPR151 activ. GPR151 PathHunter beta-arrestin cells, luminescence, 90 min; % of EA-reagent control over plate median. activation, % at 11.2 µM. 6,700 tested, under 10 active;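 active = mean percent activation across replicates above the confirmation screen cutoff of 4.91%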
GPR119 counter – GPR119 activation, counter-screen for GPR151 activators; shares compounds with GPR151 activ; GPR119 PathHunter beta-arrestin cells, luminescence, 90 min; 0 = compound-well median, 100 = enzyme-acceptor control; activation, % at 11.2 µM; hit rate 0.3% among 6,700;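 active = mean percent activation in the counterscreen above 29.09%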;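 note: counterscreen on off-target GPR119 to flag nonselective hits from the GPR151 activator screen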
* = called active by the depositor; nt = no result shown; ! = repeats disagree.

SMILES	TEAD-YAP block	FBW7 act	GPR151 activ	MITF inh	GPR151 confirm	GPR119 counter
CCOC(=O)c1c(NC(=O)c2ccc(OC)cc2OC)sc2c1CC(C)(C)NC2(C)C	-2	0	5.6*	-2	0	-2
CCOc1ccc(C(=O)CCNCCC(=O)O)cc1	1	0	0	6	nt	nt
COc1ccc(F)cc1S(=O)(=O)N1CCN(CC(=O)c2ccco2)CC1	-11	0	-1	48	nt	nt
COc1ccc2cc(S(=O)(=O)NC3CCCCC3)ccc2c1	-2	0	5.2*	6	0	11
CC1(C)Oc2ccc(C(=O)N3CCCC3)cc2N(CC(=O)NCc2ccccc2)C1=O	-2	0	6.1*	8	2	8
COC1(c2nccs2)CCCc2c(OCc3ccc4ccccc4c3)cccc21 (configuration not stated)	1	0	0	-7	nt	nt
CC1CCN(S(=O)(=O)c2coc(C(N)=O)c2)CC1	-14	0	10*	-9	0	11
COc1ccc(C(=O)NNC(=O)C(=O)N2CCCC2)cc1OC	-6	0	5.6*	7	1	18
CCN(Cc1ccccc1)C(=O)COC	-2	0	0	-5	nt	nt
O=C(Nc1ccccc1F)c1c(O)c2cccc3c2n(c1=O)CC3	-13	0	1	-7	nt	nt
CCN(CC)C(=O)C1CCCN(Cc2cccc(OC)c2OC)C1 (configuration not stated)	6	0	-1	10	nt	nt
NNC(=O)c1ccc(CS(=O)(=O)c2ccccc2)o1	-19	0	0	-4	nt	nt
Nc1ccccc1-c1nc2ccccc2[nH]c1=O	-55	0	5.9*	4	-2	-16
COc1ccccc1CNC1CCCN(c2nc(C)c3cc(F)ccc3n2)CC1 (configuration not stated)	-1	0	5.4*	7	0	14
O=C(c1ccccc1)N1CCN(Cc2cccc(Oc3ccccc3)c2)CC1	-5	0	0	49	nt	nt
CCOc1ccc(NC(=O)C2OC3OC(C)(C)OC3C3OC(C)(C)OC23)cc1 (configuration not stated)	-2	0	1	7	nt	nt
COc1cc(CN2CCOCC2)cc(OC)c1	4	0	-1	42	nt	nt
COc1ccc(CNC2C3CC4CC(C3)CC2C4)c(OC)c1 (configuration not stated)	5	0	5.6*	5	0	-6
CN(Cc1ccccc1)C1(O)C(=O)Nc2ccc([N+](=O)[O-])cc21 (configuration not stated)	5	0	12*	-4	-1	10
CCCN1CCN(C(=S)NCCc2ccc(OC)c(OC)c2)CC1	1	0	5.5*	5	0	-4
O=C(O)/C=C\C(=O)Nc1ccc(I)cc1	-7	0	0	7	nt	nt
Cc1ccc(NC(=O)N2CCC(C(=O)NCCC3=CCCCC3)CC2)cc1	-5	0	5.0*	23	0	-4
CCOC(=O)c1ccc(CN(Cc2ccc(F)cc2)S(=O)(=O)c2cc(C(=O)Nc3cc(C(F)(F)F)ccc3Cl)ccc2F)cc1	3	0	1	-1	nt	nt
CN1CCN(Cc2ccc(NC(=O)NCc3cccc4ccccc34)cc2)CC1	6	0	7.0*	-11	1	0
COc1ccc(Nc2nc(Cl)c(C(F)(F)F)c(Cl)c2Cl)cc1	-2	0	2	13	nt	nt
SMILES	TEAD-YAP block	FBW7 act	GPR151 activ	MITF inh	GPR151 confirm	GPR119 counter
Cc1nc(NCc2ccoc2)sc1-c1ccn(CCO)n1	-5	0	-1	0	nt	nt
Cc1ccc(N(CC(=O)Nc2ccccc2C(C)C)S(C)(=O)=O)cc1	2	0	6.5*	10	1	5
CC(C(=O)Nc1nc2ccccc2s1)N1C(=O)c2ccccc2C1=O (configuration not stated)	-7	0	9.7*	2	1	-14
CN(C)c1nc(Nc2ccc([N+](=O)[O-])cc2)nc(OCC(F)(F)F)n1	-1	0	-2	-5	nt	nt
Cc1ccc(-c2noc(CCC(=O)NC3CCCC3)n2)cc1	-1	1	-2	31	nt	nt
COc1ccc(OC)c(C2NC(=O)NC(C)=C2C(=O)OC(C)C)c1 (configuration not stated)	-2	0	5.1*	22	0	12
Cc1ccc(NC(c2ccccc2)(c2ccccc2)c2ccccc2)cc1C	-12	0	0	7	nt	nt
CCCCOc1ccc(-c2nnc(-c3ccc(-c4ccccc4)cc3)o2)cc1	2	0	5.5*	5	0	-10
Cc1cc(C(=O)CSc2nnc(N)s2)c(C)n1CC1COc2ccccc2O1 (configuration not stated)	2	0	0	16	nt	nt
COc1cc(C)cc(CN2CCN(Cc3ccc4c(c3)OCO4)CC2)c1O	-11	0	5.3*	0	0	7
O=c1c(CN2CCCCC2)coc2ccc(Cl)cc12	-7	0	-1	2	nt	nt
COC(=O)c1ccc(C2C3=C(CC(c4ccc(C)cc4)CC3=O)Nc3ccccc3N2C(C)=O)cc1 (configuration not stated)	15	0	6.6*	17	0	5
CCC(C)NC(=O)C1=C(C)C(=O)OC12CCCCC2 (configuration not stated)	1	0	12*	3	-1	-6
CCOC(=O)CCC(=O)Nc1cccc2c(NC(=O)CCC(=O)OCC)cccc12	-10	0	2	-27	nt	nt
CCn1nnc(-c2ccccc2NS(=O)(=O)c2ccc(F)cc2)n1	-6	0	-1	-3	nt	nt
Cc1c(S(C)(=O)=O)c(N)n(Cc2ccccc2)c1C	-3	0	-2	6	nt	nt
Cc1cccc(N2C(=O)NC(=O)/C(=C\c3ccc(O)c(I)c3)C2=O)c1	6	0	0	-3	nt	nt
COc1cccc(C2=CC(c3ccc(OC(F)F)cc3)n3ncnc3N2)c1 (configuration not stated)	-52	1	-1	3	nt	nt
Cc1ccc(S(=O)(=O)N(CC(O)Cn2nc(C)cc2C)c2cccc([N+](=O)[O-])c2)cc1 (configuration not stated)	10	0	5.8*	7	3	4
C#CCN(CC#C)c1cccc(Cl)c1	-3	0	8.2*	11	-1	-6
Cc1cccc(CN2CCN(Cc3nc(C(C)C)cs3)CC2CCO)n1 (configuration not stated)	-1	0	3	-7	nt	nt
Cc1ccc(C)c(NC(=O)CN2CCC(c3nc4ccccc4[nH]3)CC2)c1	-12	0	6.0*	-7	1	3
Cc1nccn1CCN(C)c1nc2nonc2nc1NCc1ccccc1	2	0	12*	7	0	2
CCC(C)NC(=O)c1sc2nc(C)nc(N3CCC(C)CC3)c2c1C (configuration not stated)	0	0	6.9*	5	0	-1
CCCNc1nc(Nc2nccc3ccccc23)nc2c1ncn2-c1ccccc1	6	0	2	-2	nt	nt
